Results on 12 molecules are retold here after PubChem BioAssay.

The nature of assay [1]: inhibitors of TNFa-induced NFkB p65 translocation, primary screen, imaging, HUVEC, MLSMR starter and 10KST1 sets (AID 438).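 For inhibition: signal is the nuclear over cytoplasmic p65 intensity ratio per well.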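 Note: compound added about 3h40 before a 20 min TNFalpha stimulation.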 The note with it: HUVEC TNFa-induced p65 nuclear translocation; cell count: measured here: nuclei count (cytotoxicity indicator), at 2.08 µM; inhibition: at 2 µM, stronger effect = higher value, 0% TNFa-plus-vehicle, 100% no-TNFa wells.
Assay [2] can be described thus: inhibitors of mutant huntingtin aggregation, primary screen, imaging, exon1htt(103Q)mCFP cells, high-content imaging (AID 483;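 active = visual image review flags a hit and inhibition of aggregation exceeds 20%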;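 note: compound exposure lasted 3 days before fixation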;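 for nuclei count: percent of the per-plate median nuclei count of sample wells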). The note with it: exon1htt(103Q)mCFP cell line, aggregate imaging, at 2 µM; inhibition of aggregation: stronger effect = higher value; nuclei count: measured here: cell count, toxicity.
Assay [3] is described as follows: inhibitors of E-selectin induction by TNFa, primary screen, imaging, HUVEC, immunofluorescence, MLSMR starter and 10KST1 sets (AID 487;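 active = visually confirmed hit in the image check and inhibition above 20%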;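 for inhibition: signal is fraction of cell area covered by stained E-selectin grains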;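 for nuclei count: 100% = median nuclei count of all wells on the same plate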). The note with it: HUVEC TNFalpha-induced E-selectin immunofluorescence imaging, at 2 µM; inhibition: stronger effect = higher value; nuclei count: measured here: cell number, toxicity.
For assay [4], the target named is Voltage-gated potassium channel subunit beta-2 (Rattus norvegicus) (UniProt P62483). Briefly: KvBeta enzyme negative modulators, primary screen, biochemical, NADPH fluorescence (AID 622;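 active = fluorescence slope higher than the sample average by over 3 SD, cut at about -0.22 in these data, passing the limit was not always enough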;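 note: slope of raw intensity against log time taken from 70 to 1610 s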). The note with it: recombinant KvBeta, 4-cyanobenzaldehyde reduction, at 10 µM, stronger effect = higher value.
For assay [5] the target is unchanged. Briefly: KvBeta positive modulators, primary screen, biochemical, NADPH fluorescence (AID 623;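 active = NADPH fluorescence slope more negative than the mean of all samples by about 3 SD, 99.7% confidence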;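 note: fluorescence intensity change per second fitted from 20 to 320 s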). The note with it: Recombinant KvBeta, NADPH fluorescence decrease slope, 10 min; at 10 µM; stronger effect = lower value.
Assay [6] addresses Alpha-2C adrenergic receptor (Homo sapiens) (UniProt P18825). Briefly: modulators of alpha2C/GIRK thallium flux, primary screen, cell-based, HEK293 alpha2C/GIRK1/2 (AID 624;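 active = fluorescence slope after compound addition differing from the mean of all screened samples at 99.7% confidence, in either direction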;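 note: slope of fluorescence ratio to pre-addition baseline per second over 15 to 24 s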). The note with it: thallium flux BTC fluorescence, at 10 µM, actives lie on both sides.
The nature of assay [7]: inhibitors of Sendai virus-induced IRF3 signaling, primary screen, TLR/RLR signaling modifier project, cell-based, Sendai virus stimulus, luciferase, 10K MLSCN set (AID 602276;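 active = inhibition at or above 50% at 10 µM; inactive = inhibition below 50%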;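 note: firefly luciferase from ISG56 promoter only with Renilla not read in this screen; 0% = Sendai virus plus DMSO and 100% = medium plus DMSO without virus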). The note with it: HEK293 RL24 IRF3 luciferase reporter, at 10 µM, stronger effect = higher value. (In general: In a reporter assay the amount or activity of a reporter protein is the signal.)
Assay [8] can be described thus: inhibitors of poly I:C-induced TLR3 signaling, primary screen, cell-based, poly I:C stimulus, luciferase, 10K MLSCN set (AID 602277;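 active = inhibition of the reporter signal at or above 50%; inactive = inhibition below 50%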). The note with it: HEK293-TLR3 RL24 IRF3 luciferase reporter, at 10 µM, stronger effect = higher value.

Active and inactive are the calls of the source.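 Rule for the calls, unless noted: active = inhibition above 20% together with a positive visual image hit; inconclusive = visual image hit but inhibition not above 20%; inactive = no visual image hit.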

Sequence of Alpha-2C adrenergic receptor (Homo sapiens) (P18825 whole entry, looked up): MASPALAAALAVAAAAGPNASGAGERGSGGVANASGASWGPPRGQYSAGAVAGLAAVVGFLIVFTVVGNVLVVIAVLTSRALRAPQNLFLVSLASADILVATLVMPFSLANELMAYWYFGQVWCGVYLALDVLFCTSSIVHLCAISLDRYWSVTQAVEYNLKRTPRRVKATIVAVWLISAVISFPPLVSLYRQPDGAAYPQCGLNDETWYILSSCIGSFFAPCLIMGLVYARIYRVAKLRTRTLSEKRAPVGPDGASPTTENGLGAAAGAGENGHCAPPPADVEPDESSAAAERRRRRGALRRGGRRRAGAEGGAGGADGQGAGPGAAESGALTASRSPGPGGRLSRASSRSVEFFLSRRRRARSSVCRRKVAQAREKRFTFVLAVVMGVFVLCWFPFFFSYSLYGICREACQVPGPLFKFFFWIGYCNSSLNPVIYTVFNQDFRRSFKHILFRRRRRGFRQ
Sequence of Voltage-gated potassium channel subunit beta-2 (Rattus norvegicus) (P62483 whole entry, looked up): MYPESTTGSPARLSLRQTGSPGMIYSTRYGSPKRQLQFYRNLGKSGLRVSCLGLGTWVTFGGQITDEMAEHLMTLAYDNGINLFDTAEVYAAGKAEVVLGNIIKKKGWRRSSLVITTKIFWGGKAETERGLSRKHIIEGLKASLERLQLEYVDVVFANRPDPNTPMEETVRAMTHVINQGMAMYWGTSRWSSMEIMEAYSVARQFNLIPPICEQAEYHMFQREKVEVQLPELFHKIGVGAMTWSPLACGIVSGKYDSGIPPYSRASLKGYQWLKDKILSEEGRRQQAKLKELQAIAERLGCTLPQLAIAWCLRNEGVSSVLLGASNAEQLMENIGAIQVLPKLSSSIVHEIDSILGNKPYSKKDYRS

On to `O=C(CSc1nnc(-c2ccccc2Br)o1)Nc1cccc2ccccc12`, for which the cell count in assay [1] amounted to 541. In addition, the inhibition (commonly the change of the read-out against control, counted positive when it falls) is -12.1% (inactive) in assay [1], 33.7% (inactive) in assay [3], 1.31% (inactive) in assay [7] and -12.6% (inactive) in assay [8]. Also, the inhibition of aggregation in assay [2] is 16.2% (inactive). The nuclei count was found to be 81.3% in assay [2] and 65.3% in assay [3]. The fluorescence slope in assay [4] is -0.546 (inactive). In assay [5], the NADPH fluorescence slope was 2.3e-05 (inactive). For the same molecule, in assay [6], the slope was 0.00661 (inactive).

For the molecule `CCC(Sc1nc2sc(C(=O)OC)c(C)c2c(=O)n1N)C(=O)NCC1CCCO1` (configuration not stated), the cell count in assay [1] amounted to 477. Besides, the inhibition in assay [1] was 7.5% (inactive); in assay [3], 12% (inactive); in assay [7] it was 7.5% (inactive); in assay [8] it was 11.6% (inactive). In addition, in assay [2], the inhibition of aggregation is -2.8% (inactive). The nuclei count in assay [2] came to 117%; in assay [3] it was 98.2%. For the same molecule, the fluorescence slope in assay [4] is -0.592 (inactive). Besides, the NADPH fluorescence slope in assay [5] is -6.1e-05 (inactive). In addition, the slope in assay [6] was 0.00714 (inactive).

In the case of `O=C(O)CCc1ccc(-c2ccc(Br)cc2)n1CC(=O)O`, the cell count in assay [1] came out at 339. Also, the inhibition in assay [1] is 7.5% (inactive); in assay [3], -65% (inactive); in assay [7], 10.9% (inactive); in assay [8], 28.5% (inactive). In addition, the inhibition of aggregation in assay [2] is -4.6% (inactive). Also, the nuclei count in assay [2] is 90%; in assay [3], 112%. Further, the fluorescence slope in assay [4] is -0.378 (inactive). Also, the NADPH fluorescence slope in assay [5] was -5.5e-05 (inactive). In addition, the slope in assay [6] is 0.00594 (inactive).

On to `Cn1c(=O)c2c(nc(NCCCO)n2CCc2ccccc2)n(C)c1=O`, for which the cell count in assay [1] worked out at 422. The inhibition in assay [1] was 9.7% (inactive); in assay [3] it was -27.9% (inactive); in assay [7], -9.22% (inactive); in assay [8], 4.62% (inactive). The inhibition of aggregation in assay [2] was -11.3% (inactive). Further, the nuclei count in assay [2] turned out to be 105%; in assay [3] it was 103%. Moreover, in assay [4], the fluorescence slope is -0.506 (inactive). In addition, the NADPH fluorescence slope in assay [5] was 4.3e-05 (inactive). In addition, the slope in assay [6] was 0.00351 (inactive).

For the molecule `Cc1ccc(C)c(N2CCN(C(=O)CCCn3c(=S)[nH]c4cc5c(cc4c3=O)OCO5)CC2)c1`, in assay [1], the cell count amounted to 494. For the same molecule, the inhibition in assay [1] was 2.5% (inactive); in assay [3], -37.7% (inactive); in assay [7] it was 0.122% (inactive); in assay [8], 17.7% (inactive). Further, the inhibition of aggregation in assay [2] is -3.8% (inactive). The results for the nuclei count in assay [2] and in assay [3] were 109% and 114%, respectively. The fluorescence slope in assay [4] is -0.433 (inactive). Further, the NADPH fluorescence slope in assay [5] is 1.2e-05 (inactive). For the same molecule, the slope in assay [6] was 0.00641 (inactive).

Regarding `COc1ccc(NC(=O)CC2Sc3ncnn3C2=O)cc1` (configuration not stated), the cell count in assay [1] was 632. The inhibition in assay [1] was -5% (inactive); in assay [3], -65.3% (inactive); in assay [7] it was 8.74% (inactive); in assay [8], 16.8% (inactive). Besides, the inhibition of aggregation in assay [2] is -9.2% (inactive). Also, the nuclei count in assay [2] is 128%; in assay [3], 126%. In addition, the fluorescence slope in assay [4] was -0.567 (inactive). The NADPH fluorescence slope in assay [5] is -4e-05 (inactive). Moreover, the slope in assay [6] was 0.0059 (inactive).

As to `CC(=O)NC(CCS(C)(=O)=O)C(=O)Nc1cccc2ccccc12` (configuration not stated), the cell count in assay [1] turned out to be 667. Moreover, the inhibition in assay [1] is 3.9% (inactive); in assay [3], -7.5% (inactive); in assay [7], 1.24% (inactive); in assay [8], 31.9% (inactive). Besides, in assay [2], the inhibition of aggregation was 18.3% (inactive). Further, the nuclei count was 100% in assay [2] and 108% in assay [3]. In assay [4], the fluorescence slope was -0.564 (inactive). The NADPH fluorescence slope in assay [5] was -3.4e-05 (inactive). Besides, the slope in assay [6] is 0.006 (inactive).

Turning to `O=C1c2ccccc2CN1CCNS(=O)(=O)c1ccc(Cl)cc1`, the cell count in assay [1] came out at 414. Also, the inhibition in assay [1] is -1% (inactive); in assay [3], -1.7% (inactive); in assay [7], 14.1% (inactive); in assay [8] it was 25.9% (inactive). Moreover, in assay [2], the inhibition of aggregation is -2.3% (inactive). For the same molecule, the nuclei count in assay [2] turned out to be 101%; in assay [3], 97%. For the same molecule, in assay [4], the fluorescence slope was -0.389 (inactive). Further, the NADPH fluorescence slope in assay [5] is -7.9e-06 (inactive). Besides, in assay [6], the slope was 0.00712 (inactive).

As to `COc1cc(C(=O)Nc2cccc(-c3nncn3C)c2)cc(OC)c1OC`, the cell count in assay [1] amounted to 416. The inhibition is 7.6% (inactive) in assay [1], -52.3% (inactive) in assay [3], 14.3% (inactive) in assay [7] and 14.5% (inactive) in assay [8]. Further, the inhibition of aggregation in assay [2] is 22.2% (inactive). Also, the nuclei count in assay [2] turned out to be 76.5%; in assay [3] it was 102%. In assay [4], the fluorescence slope was -0.303 (inactive). Also, the NADPH fluorescence slope in assay [5] is -2.8e-05 (inactive). For the same molecule, the slope in assay [6] is 0.00614 (inactive).

Take `Cc1onc(-c2ccccc2Cl)c1C(=O)NCc1cccnc1`: the cell count in assay [1] is 700. Also, the inhibition is 1% (inactive) in assay [1], 8.5% (inactive) in assay [3], 17.8% (inactive) in assay [7] and 19.3% (inactive) in assay [8]. Also, the inhibition of aggregation in assay [2] is 8.2% (inactive). The nuclei count was determined as 97.9% in assay [2] and 92.3% in assay [3]. Further, the fluorescence slope in assay [4] was -0.523 (inactive). Also, in assay [5], the NADPH fluorescence slope was 1.3e-05 (inactive). Besides, in assay [6], the slope was 0.00593 (inactive).

In the case of `CCOc1ccccc1NC(=O)CC1Nc2cc(C)c(C)cc2NC1=O` (configuration not stated), the cell count in assay [1] stood at 374. For the same molecule, the inhibition is 1.8% (inactive) in assay [1], -48.5% (inactive) in assay [3], 14.6% (inactive) in assay [7] and 26% (inactive) in assay [8]. Besides, the inhibition of aggregation in assay [2] is 23.2% (inactive). Further, the figures for the nuclei count in assay [2] and in assay [3] were 94.4% and 105%, respectively. Further, the fluorescence slope in assay [4] is -0.265 (inactive). Also, the NADPH fluorescence slope in assay [5] was -1.1e-05 (inactive). The slope in assay [6] was 0.00531 (inactive).

For `Cc1cc(C)nc(NC(=O)c2cnc3sccn3c2=O)n1`, in assay [1], the cell count is 650. For the same molecule, the inhibition in assay [1] is -14% (inactive); in assay [3] it was -14.9% (inactive); in assay [7], 17.6% (inactive); in assay [8], 47.4% (inactive). The inhibition of aggregation in assay [2] was 18.2% (inactive). In addition, the nuclei count in assay [2] is 84.7%; in assay [3], 110%. The fluorescence slope in assay [4] was -0.528 (inactive). Besides, the NADPH fluorescence slope in assay [5] is -3.1e-05 (inactive). Besides, the slope in assay [6] is 0.00661 (inactive).
